Screening results deposited in PubChem BioAssay by National Center for Advancing Translational Sciences (NCATS).
Hits are enriched below; roughly 2.9% of the tested compounds scored in any of these assays.
Rango release inh – prevents RanGTP from dissociating the Rango-importin beta complex; Biochemical FRET Rango-importin beta, RanGTP-induced dissociation; O95149+P62826; Potency, µM (titrated, usually from 46.1 µM), without a hit: top-dose activity change, negative = inhibition; actives 0.071% (n = 340,000); note: potency is the fitted concentration of half-maximal effect; % of control where 0% means no effect; nearly all actives have a fitted effect of over 45% in size
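Compounds sat 5 min at room temperature with 0.1 uM Rango biosensor plus 0.25 uM importin beta, then FRET pre-read. RanGTP-RCC1 (0.6 uM Ran, 2mM GTP, 0.2 uM RCC1) added for 45 min, and the CFP/YFP post-read measured blocked complex dissociation.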
DRD3 agonist – activates the human D3 dopamine receptor. P35462. D3R DiscoveRx beta-arrestin cells, luminescence, 90 min. max activation, %. actives 0.58% (n = 410,000). AID 652048; in the data active = max activation above about 30%; note: 0% is about no effect
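Agonist mode: compounds and dopamine controls were applied to plated cells for 90 min at 37 degrees C after an overnight attachment at 1500 cells/well. Luminescent read-out followed 30 - 60 minutes at room temperature with DiscoveRx detection reagent.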
TSG101-PTAP inh – blocks PTAP/TSG101 interaction to inhibit HIV-1 budding. 340,000 tested, under 10 active. AID 493005. Fluorescence polarization, FITC-PTAP peptide / Tsg101 binding. Q99816. Potency, µM (highest dose often 115 µM), for the others: at the top dose activity change, negative = inhibition, usual class: inhibitors; active = well fitted inhibition curve with a large enough effect in the main read-out, with a control signal flat, not every such curve was filed as active; inconclusive = small, poorly fitted or top-dose-only effect, or effect the other way, or a change in a side signal; inactive = no such curve, though single readings can be large or run the other way; note: potency is the fitted concentration of half-maximal effect; % of control where 0% means no effect
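Fluorescence polarization binding of Tsg101 binding domain (10 uM final) to FITC-labeled PTAP peptide (50 nM final) in HEPES pH 7.5 buffer with NaCl, Tween 20, EDTA, TCEP. Compounds added before peptide; binding 20 min at RT.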
MmCpn inh – inhibitors of Methanococcus maripaludis chaperonin TRiC (MmCpn). purified Mm-Cpn ATPase, ADP Transcreener TR-FRET. Potency, µM (series often up to 76.9 µM), inactives show at the top dose activity, negative = inhibition, most hits filed as inhibitors. actives 0.031% (n = 330,000). AID 504842; active = well fitted inhibition curve with a large enough effect; inconclusive = small, poorly fitted or top-dose-only effect; note: potency is the fitted concentration of half-maximal effect; % is set by controls: 0 for no effect and ±100 for the full control effect; nearly all actives have a fitted effect of over 80% in size
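ATPase read-out: TR-FRET ADP immunoassay (anti-ADP Eu cryptate vs ADP-d2), ex 320 nm, em 590/665 nm; signal drops as ADP forms. Enzyme 25 nM, ATP 10 uM, 30 min at 37°C after 10 min compound preincubation.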
DRD3 antagonist – D3 dopamine receptor (human) antagonism; P35462; D3R cells, DiscoveRx beta-arrestin luminescence, antagonist mode; stronger effect = lower value; max response, negative = inhibition, %; actives 2.5% (n = 360,000); AID 652054; in the data active = max response below about -50%; inconclusive = no clear call, values can overlap the other calls; note: % is set by controls: 0 for no effect and ±100 for the full control effect
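Cells plated overnight at 1500 cells/well, then exposed to library compounds with dopamine controls for 90 minutes at 37 degrees C. DiscoveRx reagent added for 30–60 minutes at room temperature; luminescence read, quantitative HTS format.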
Rango complex inh – prevents formation of the Rango-importin beta complex | Rango CFP/YFP FRET sensor + importin beta, 45 min | Q14974 | Potency, µM (titrated, usually from 92.2 µM), for inactives: at the highest dose inhibition of complex formation | actives 0.031% (n = 340,000) | AID 540263;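 note: potency is the fitted concentration of half-maximal effect; 0% = DMSO wells and 100% = buffer wells lacking importin beta; nearly all actives have a fitted effect of over 15% in size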
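FRET biosensor Rango (snurportin 1 IBB between N-terminal EYFP and C-terminal Cerulean), 50 nM in PBS/1 mM DTT/0.02% Tween-20/0.1% BSA, preincubated 5 min RT with compound; 0.125 microM importin beta added, 45 min RT, CFP/YFP FRET ratio read.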
Starred values were filed as active, the others as inactive; u = inconclusive; x = no result given. Unless noted, calls come from the whole dose curve.

SMILES	Rango release inh	DRD3 agonist	TSG101-PTAP inh	MmCpn inh	DRD3 antagonist	Rango complex inh
CC1=C(c2ccc(C(C)C)cc2)S(=O)(=O)N=C1N1CCC(C(=O)NCCc2ccco2)CC1	x	6	x	x	x	x
O=C(COC(=O)c1ccc([N+](=O)[O-])o1)NCCCc1ccccc1	-8%	4	-4%	-2%	-51*	-5%
Cn1ccc2c(-c3ccc(F)cc3)cc3c(c21)C1CCC3C1 (stereo not given)	x	9	x	x	9	x
CCC(C)NC(=O)C1CCN(S(=O)(=O)c2ccc3c(ccn3CC)c2)CC1 (stereo not given)	x	-9	x	x	x	x
COc1ccccc1CN1CCN(Cc2nc(-c3ccc(C)cc3)oc2C)CC1	-21%	-25	-1%	2%	-17	4%
OC(CNCc1ccc(F)cc1)(c1ccc(F)cc1)c1ccc(F)cc1	-11%	2	-2%	1%	-51*	0%
COc1ccc(NC(=O)CCn2c(-c3ccc(F)cc3)cc(C(C)=O)c2C)c(OC)c1	x	-1	x	x	x	x
Cc1ccc(C(C)(C)C)c(OCCN2CCCC2)c1	3%	-7	-1%	-1%	2	-3%
CCC1CCCCN1CCCNC(=O)c1c(C)oc2ncn(CC(C)C)c(=O)c12 (stereo not given)	x	-6	x	x	x	x
COc1cc(/C=C2\CC/C(=C\c3cc(OC)c(O)c(OC)c3)C2=O)cc(OC)c1O	u	-8	6%	-1%	-74*	u
COc1ccc(Nc2ncc(C(=O)Nc3cccc(Cl)c3)c3ccccc23)cc1	x	6	x	x	x	x
Fc1ccc(OCCOCCN2CCCC2)cc1	2%	-12	-5%	x	-3	-1%
COCCNc1nc(NCCOc2ccccc2Cl)c2sc(-c3ccccc3)cc2n1	x	58*	x	x	15	x
CN(C)CCOCCSc1ccc(Cl)cc1	18%	-28	-9%	2%	-86*	2%
COc1ccc(CN2CCc3ccccc3C2)cc1Br	13%	-7	-2%	-3%	-92*	0%
COC(=O)[C@H]1[C@@H](C)N(Cc2ccccc2)C(=O)N[C@H]1c1ccccc1	11%	3	-2%	x	-55*	1%
O=C(N/N=C\c1cccc(F)c1)c1ccc(Cn2cc(Br)c([N+](=O)[O-])n2)o1	8%	-14	0%	0%	-87*	0%
COc1ccc(/C=C/C(=O)Nc2sc3c(c2C(N)=O)CCC(C)C3)cc1OC (stereo not given)	x	37*	x	x	x	x
CCOc1ccc(OCC(O)CN2CCc3ccccc3C2)cc1 (stereo not given)	7%	1	1%	1%	-98*	-1%
COc1cccc(CN(C)CC(=O)Nc2sc3c(c2C#N)CCC3)c1OC	13%	18	-1%	-1%	4	-2%
N#CC1(c2ccccc2)CCC(NCCc2ccccc2)CC1 (stereo not given)	1%	-18	0%	1%	-54*	0%
COc1cccc2cc(-c3nc(Nc4cccc(C)c4)sc3C)c(=O)oc12	x	80*	x	x	x	x
Cc1ccc(NC(=O)N2CCC(CN3CCCCCC3)CC2)c(Cl)c1	x	0	x	x	x	x
COc1ccc(S(=O)(=O)N2CCCCC2)cc1NC(=O)CN(C)C1CCCCC1	8%	-4	2%	-1%	4	-3%
COc1ccc(S(=O)(=O)N2CCC(C(=O)Nc3cc(C(F)(F)F)ccc3Cl)CC2)cc1	x	-13	x	x	x	x
Cc1ccc(C)c(N2CCN(CC(=O)Nc3ccc([N+](=O)[O-])cc3C(=O)Nc3ccccc3F)CC2)c1	u	50*	-7%	1%	17	-6%
